# Experimental data taken from PubChem BioAssay (NCI).
# This is part of a sample that, as a whole, favours compounds with a hit. Of some 83,000 tested, about 20% had one in any assay.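 Treatment: one concentration, 48 hours, 96-well format. Scoring: percent growth, with anything below 10 considered active.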 A number with no mark means an inactive call. Active and inactive are the calls of the source.
# What was measured:
# Assay in all cases: NCI-60 one-dose screen, 48 h (100 = growth as untreated, 0 = no growth, -100 = all killed)
# Details in all cases: 10 µM unless noted
# SK-MEL-2 melanoma = test system: SK-MEL-2 melanoma
# EKVX NSCLC = test system: EKVX NSCLC
# SN12C renal = test system: SN12C renal
# UO-31 renal = test system: UO-31 renal
# TK-10 renal = test system: TK-10 renal
# ACHN renal = test system: ACHN renal
# CAKI-1 renal = test system: CAKI-1 renal
# A498 renal = test system: A498 renal
# CCRF-CEM leukemia = test system: CCRF-CEM leukemia
# MOLT-4 leukemia = test system: MOLT-4 leukemia
# SR leukemia = test system: SR leukemia
# RPMI-8226 leukemia = test system: RPMI-8226 leukemia
# OVCAR-8 ovarian = test system: OVCAR-8 ovarian
# OVCAR-5 ovarian = test system: OVCAR-5 ovarian
# OVCAR-4 ovarian = test system: OVCAR-4 ovarian
# SK-OV-3 ovarian = test system: SK-OV-3 ovarian
# IGROV1 ovarian = test system: IGROV1 ovarian
# OVCAR-3 ovarian = test system: OVCAR-3 ovarian
# HS 578T breast = test system: HS 578T breast
# NCI/ADR-RES ovarian = test system: NCI/ADR-RES ovarian
SMILES,growth (SK-MEL-2 melanoma),growth (EKVX NSCLC),growth (SN12C renal),growth (UO-31 renal),growth (TK-10 renal),growth (ACHN renal),growth (CAKI-1 renal),growth (A498 renal),growth (CCRF-CEM leukemia),growth (MOLT-4 leukemia),growth (SR leukemia),growth (RPMI-8226 leukemia),growth (OVCAR-8 ovarian),growth (OVCAR-5 ovarian),growth (OVCAR-4 ovarian),growth (SK-OV-3 ovarian),growth (IGROV1 ovarian),growth (OVCAR-3 ovarian),growth (HS 578T breast),growth (NCI/ADR-RES ovarian)
CO/N=C(/C)c1ccc(NC(=O)CSc2nnc(-c3ccncc3)n2-c2ccccc2)cc1,67.6%,64.3%,36.1%,9.43% (active),-15.3% (active),10.1%,26.8%,89.7%,91.6%,92.2%,99.6%,80.8%,1.47% (active),79.5%,-30.7% (active),24.1%,33.4%,29.3%,-0.835% (active),0.0208% (active)
Cc1cnc(C(=O)NNc2nc3sc4c(c3c(=O)n2C)C(C)CCC4)cn1 (stereo not given),-6.07% (active),6.08% (active),9.01% (active),-0.356% (active),27.2%,9.47% (active),2.74% (active),21.1%,2.41% (active),3.79% (active),12.2%,9.06% (active),5.29% (active),2.46% (active),-14.7% (active),11.9%,-18.6% (active),-2.78% (active),34.2%,1.29% (active)
O=C1Nc2ccccc2/C1=C\c1nc(-c2ccccc2F)n2ccccc12,-6.84% (active),47.6%,14.5%,-16.2% (active),-6.87% (active),-58.5% (active),-13.9% (active),-10.4% (active),79%,70.6%,49.6%,44.6%,5.14% (active),47.8%,-34.4% (active),-0.955% (active),2.99% (active),6.22% (active),12%,9.77% (active)
CCN1CCN(c2cc(C(=O)Nc3nc(-c4cc(OC)c(OC)c(OC)c4)cs3)cc(C(F)(F)F)c2)CC1,81.4%,64.9%,71.8%,37%,82.4%,73.2%,84%,73.5%,59%,43.9%,9.19% (active),56.9%,65.1%,74.6%,68.9%,90.5%,41.5%,81.3%,68.1%,55.8%
CCCCCCCCCCCCCCCC(N)c1ccccc1 (stereo not given),70.8%,25.3%,28%,26.2%,52.2%,-50.3% (active),9.49% (active),60.8%,-1.76% (active),-38.6% (active),-26.1% (active),-27.9% (active),-26.3% (active),79.7%,-15.8% (active),77.1%,-46.6% (active),-70.2% (active),60.6%,-31.1% (active)
OCCNCCCOc1ccc2ncnc(Nc3ccc(Oc4cccc(C(F)(F)F)c4)c(Cl)c3)c2c1,73.5%,27%,58.1%,26%,49%,-45.4% (active),9.01% (active),58.8%,6.8% (active),1.07% (active),5.48% (active),-12.1% (active),32.1%,72.8%,5.48% (active),13.7%,-35% (active),3.15% (active),34.2%,69.1%
CCN1CC(=O)N(/N=C2\C(=O)Nc3ccccc32)C1=S,92.7%,80.8%,86.1%,60.5%,105%,76.9%,59%,82.4%,102%,98%,83.1%,96%,95.4%,97.2%,97.2%,78.4%,55.3%,98.1%,83%,103%
CCOC(=O)c1cc(-c2ccc([N+](=O)[O-])cc2)n(-c2ccc(C(=O)O)c(O)c2)c1C,53.8%,55.3%,72.7%,24.5%,101%,68.7%,79.4%,76.4%,50%,27.2%,67.1%,-3.07% (active),38.6%,114%,52%,95.6%,-11.3% (active),79.6%,67.8%,57.5%
Oc1ccc(CN2CCC(N3CCCCC3)CC2)c2cccnc12,2.95% (active),45.6%,22.2%,5.93% (active),-58.5% (active),8.86% (active),44%,71.3%,35.8%,41.2%,19.7%,19.4%,25%,47.2%,22.7%,16%,25.4%,28.8%,27.6%,30.8%
O=C(c1cc2ccccc2o1)c1nn(-c2ccccc2)/c(=N/N=Cc2cn(-c3ccccc3)nc2-c2cc3ccccc3oc2=O)s1,100%,92.7%,113%,68.5%,107%,102%,79.1%,116%,92.8%,93.3%,72.7%,90.9%,97.5%,105%,93.3%,127%,99.1%,100%,99.8%,96.5%
O=C(/C=C/c1cn(-c2ccccc2)nc1-c1ccc([N+](=O)[O-])cc1)c1ccc(Cl)cc1,96.2%,60.7%,50.5%,41.2%,14.1%,52.3%,31.9%,78.5%,38%,38%,-22.6% (active),38.3%,38.1%,34.2%,-21.8% (active),66.5%,48%,10.6%,-12% (active),41.1%
CN1CCN(c2ccc(NC(=O)c3cncnc3Nc3ccc(OCc4ccccn4)c(Cl)c3)cc2)CC1,21.6%,85.6%,59.2%,-72.1% (active),92.4%,51.8%,64.2%,67.2%,11.2%,8.56% (active),4.59% (active),23.3%,15.2%,46.4%,61.8%,99.4%,79.4%,70.6%,67.4%,70.5%
CCn1c(=S)sc2c(Nc3ccc(F)cc3)nc(-c3cccnc3)nc21,63.1%,80.5%,84.1%,78.5%,58.2%,40.7%,55.1%,93.7%,102%,93.7%,95.6%,88%,43.7%,85.8%,-12% (active),56.6%,75.3%,78.7%,49%,55.4%
COc1cc(OC)cc(C2=C3CC[C@@H]4[C@H](CC[C@]5(C)C(=O)CC[C@@H]45)C3=CC3C(O)c4cccnc4N4C(=O)COC234)c1 (stereo not given in full),108%,101%,101%,86.2%,96.5%,102%,86.6%,91.6%,104%,96.2%,82.3%,96.2%,95%,95.5%,87.1%,116%,101%,115%,90.1%,105%
O=C(/C=C/c1ccccc1)c1cccc(OCCCOc2cccc(C(=O)/C=C/c3ccccc3)c2)c1,101%,103%,94.2%,74.2%,107%,102%,86.4%,92%,76.5%,86.9%,5.29% (active),-25.7% (active),73.8%,111%,92.5%,109%,85.1%,78.8%,113%,96.4%
